# Laboratory results: PubChem BioAssay AID686979 (National Center for Advancing Translational Sciences (NCATS), 2013)
# Among all 420,000 compounds or so, about 50,000 (12%) were called active. Not shown: some 26% with an inconclusive outcome. Calls come from the whole dose curve; as a rule, active = well fitted inhibition curve with a large enough effect; inconclusive = small, poorly fitted or top-dose-only effect; inactive = flat fitted curve, though single readings scatter. Many of the other results were omitted from the sample, so actives are more common in it than they were.
# Assay: qHTS for Inhibitors of human tyrosyl-DNA phosphodiesterase 1 (TDP1): qHTS in cells in presence of CPT; note: nearly all actives have a fitted effect of over 55% in size
# Details: chicken DT40 Tdp1-/-;hTDP1 cells + 20 nM CPT, ATP luminescence, 48 h; series mostly up to 46.2 µM; activity change, negative = growth inhibition: at the top concentration
# Procedure, shortened: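 Chicken DT40 Tdp1-/- cells stably complemented with human TDP1 were seeded at 400 cells/well in medium containing 20 nM camptothecin, exposed to pin-transferred compounds, and grown at 37 °C for at least 48 hr. Viability was read as ATP luminescence.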
# % is set by controls: 0 for no effect and ±100 for the full control effect; potency is the fitted concentration of half-maximal effect.
SMILES,"activity change, negative = growth inhibition",Potency
Cc1cccc(C)c1OCCN1CCOCC1,0.496% (inactive),
O=C(NC1CCCCC1)C1CC(=O)N(CCc2ccccc2)C1 (stereo not drawn),-5.56% (inactive),
O=C(NCc1nnc(SCC(=O)N2CCCc3ccccc32)o1)c1ccccc1F,-15% (inactive),
NC(=O)C1(N2CCCC2)CCN(Cc2ccccc2)CC1,-5.42% (inactive),
O=C(CSc1ncc(CO)n1Cc1ccc(F)cc1)NCc1ccco1,-8.88% (inactive),
O=C(Nc1ccccc1)C1CC(=O)n2c(nc3ccccc32)N1 (stereo not drawn),-4.62% (inactive),
CCn1c(SCC(=O)NCC2CCCO2)nc2ccccc21 (stereo not drawn),-0.0373% (inactive),
Cc1ccc(CN2CC(C(=O)NNC(=O)Cn3ccc(C(F)(F)F)n3)CC2=O)cc1 (stereo not drawn),3.76% (inactive),
COc1ccc(-c2c(-c3ccc(OC)cc3O)nc(C)nc2C(F)(F)F)cc1,-21.2% (inactive),
CC(NC(=O)Cn1cc(C(F)(F)F)cc(Cl)c1=O)c1ccccc1 (stereo not drawn),17.6% (inactive),
CC(C)=CCc1c(O)c(CC=C(C)C)c2occ(-c3ccc(O)cc3)c(=O)c2c1O,,18.4 µM (active)
COc1ccc(N2CCN(C(=O)c3ccc(N4CCCCS4(=O)=O)cc3)CC2)cc1,-17.5% (inactive),
COc1cc(OC)c(N(C)C(=O)c2cc3c(=O)oc4ccccc4c3s2)cc1Cl,4.07% (inactive),
CCCN(CCC)S(=O)(=O)c1ccc(C(=O)NNC(=O)c2cc(OC)c(OC)c(OC)c2)cc1,0.53% (inactive),
CC1CN(C(=O)CCC(=O)NC2CCN(Cc3ccccc3)CC2)c2ccccc2O1 (stereo not drawn),,23.1 µM (active)
CCOc1cc(N2CCOCC2)c(OCC)cc1NC(=O)COc1cccc2cccnc12,,10.3 µM (active)
O=C(CCNC(=O)c1ccccc1Cl)NCc1ccco1,-9.02% (inactive),
O=C1C=CN2CCCC2CC1 (stereo not drawn),,16.4 µM (active)
Cc1ccc(C=O)cc1Cl,-16.7% (inactive),
CC1(C(=O)OCC(=O)Nc2ncc(Cl)cc2Cl)CC1(Cl)Cl (stereo not drawn),2.88% (inactive),
Cn1c2c(c(=O)n(C)c1=O)C(c1cccc(F)c1)C(C#N)=C(N)O2 (stereo not drawn),12.8% (inactive),
CCN(CC)S(=O)(=O)c1ccc(N2CCCC2)c(NC(=O)c2ccc([N+](=O)[O-])o2)c1,,23.1 µM (active)
CCNC(=O)Cn1nc(C)n2c(cc3c(OC)cccc32)c1=O,7.15% (inactive),
CCOC(=O)c1c(NC(=O)/C=C/c2ccc(OC)cc2)sc2c1CCC(C)C2 (stereo not drawn),0.589% (inactive),
Cc1ccc(S(=O)(=O)NCCC(c2ccccc2)c2ccccc2)cc1C(=O)O,7.68% (inactive),
O=CN1CCN(C(=O)c2ccc(Br)o2)CC1,-0.819% (inactive),

SMILES,"activity change, negative = growth inhibition",Potency
CCCN1CCN(CCCNC(=O)c2cnn(-c3ccc(C)cc3)c2-n2cccc2)CC1,-24% (inactive),
COc1ccc(C2=NN(C(C)=O)C(c3ccccc3)C2)cc1 (stereo not drawn),-23.8% (inactive),
O=C(Cc1ccccc1)Nc1ccc(NC(=O)c2cccnc2)cc1,-28% (inactive),
N#C/C(=C\c1cccc(F)c1)c1nc(-c2cc3c(ccc4ccccc43)oc2=O)cs1,-15% (inactive),
Cc1cc(C)n(S(=O)(=O)c2cccc([N+](=O)[O-])c2)n1,-8.29% (inactive),
O=C(O)C(=Cc1ccccc1[N+](=O)[O-])c1ccccc1,-1.61% (inactive),
CCOC(=O)C1CCN(C(c2ccc(F)cc2)c2sc3nc(-c4ccco4)nn3c2O)CC1 (stereo not drawn),-0.823% (inactive),
CN1OC[C@@H]2CN(C(=O)C(C)(C)C)[C@H](c3ccc(-n4ccnc4)cc3)C[C@@H]21,-11.7% (inactive),
COc1ccc(S(=O)(=O)N2CCC(C(=O)NCCC(=O)NCc3cccc(OC)c3)CC2)cc1,7.57% (inactive),
COc1ccccc1N1CCN(c2ncnc3sc(C)c(-c4ccccc4)c23)CC1,,23.1 µM (active)
COC(=O)c1ccc(NC(=O)CSc2nncc3ccc(OC)c(OC)c23)cc1,-6.52% (inactive),
Cc1cccc(N2CC(C)Cn3c2nc2c3c(=O)n(CC(=O)OCc3ccccc3)c(=O)n2C)c1 (stereo not drawn),,23.1 µM (active)
COc1ccccc1NC(=O)c1oc2ccccc2c1NC(=O)COc1ccccc1OC,,inactive
CC1(C(=O)NS(=O)(=O)c2cccs2)CCN1C(=O)Cc1ccc(-c2ccccc2)cc1 (stereo not drawn),-5.95% (inactive),
O=S(=O)(N1CCOCC1)N1CCN(c2ccccc2F)CC1,-7.59% (inactive),
COc1ccc(N(CC(=O)NC2CCCC2)C(=O)CS(=O)CC(=O)Nc2ccc3c(c2)OCO3)cc1 (stereo not drawn),-3.24% (inactive),
CN(C)c1ccc(/C=C/c2sc3ccccc3[n+]2CCCCBr)cc1,,0.316 µM (active)
Cc1cccc2cc3c(N)c(C(=O)N4CCCc5ccccc54)sc3nc12,,4.11 µM (active)
CCOc1ccc(/C=C/C(=O)N(CC)CC(=O)NCc2cccs2)cc1OC,-17.8% (inactive),
Cc1cc(C)c(C(=O)CSc2nc(C)cc(=O)[nH]2)c(C)c1,-9.01% (inactive),
COc1cccc(Nc2ncc3ncc(=O)n(C4CC4)c3n2)c1,,14.6 µM (active)
COc1cccc(OC)c1C(=O)N1CCN(Cc2cccnc2)CC1,0.63% (inactive),
Cc1[nH]c(C)c(S(=O)(=O)N2CCN(c3cccc(C(F)(F)F)c3)CC2)c1C(=O)N1CCCC1,,18.4 µM (active)
Cc1ccc(S(=O)(=O)N2CCOCC2)cc1NC(=O)COC(=O)c1cnccn1,-0.832% (inactive),
CCCN(CCC)C(=O)C(Cc1ccccc1)NS(=O)(=O)c1ccc2c(c1)c(=O)n(C)c(=O)n2C (stereo not drawn),-14% (inactive),
Cc1cc(Cl)ccc1NC(=S)N1CCC(C(N)=O)(N2CCCCC2)CC1,-16.5% (inactive),

SMILES,"activity change, negative = growth inhibition",Potency
CCCCn1c(N)c(N(CCOC)C(=O)c2sc3ccccc3c2Cl)c(=O)[nH]c1=O,4.55% (inactive),
CN1CCN(c2ncc3c(n2)CC(c2ccccc2F)CC3=O)CC1 (stereo not drawn),-27.4% (inactive),
Cc1cc(C)n(-c2ccc(NC(=O)C3CCCCN3C(=O)c3cccs3)cc2)n1 (stereo not drawn),-10.8% (inactive),
CC(C)(C)OC(=O)NC(Cc1ccccc1)C(=O)NC(CSC1CCCCO1)C(=O)NN (stereo not drawn),-3.48% (inactive),
COc1ccc(NC(=S)N2CCC(NC(=O)c3cccc(F)c3)CC2)cc1,-22.8% (inactive),
CCc1nnc(NS(=O)(=O)c2ccc(NS(=O)(=O)c3ccccc3)cc2)s1,-14.8% (inactive),
CS(=O)(=O)Nc1ccccc1C(=O)OCC(=O)NC1CC1,-21.4% (inactive),
CCSc1nsc(NC(=O)Nc2ccccc2OC)n1,-1.09% (inactive),
CCCn1c(SCC(N)=O)nnc1C(C)C,-3.06% (inactive),
O=C(Nc1ccccc1)c1ccco1,-13.8% (inactive),
CCOC(=O)c1cccc(NC(=O)CCn2nnc3ccccc32)c1,-24.8% (inactive),
COc1ccc(-c2nc(SCC(=O)N3CCOCC3)n[nH]2)cc1,-6.79% (inactive),
CCc1ccccc1N1C(=O)C2C3CC(=O)C(c4ccccc43)C2C1=O (stereo not drawn),0.543% (inactive),
Cc1ccc(Cl)cc1NC(=S)N(CCN(C)C)Cc1cccs1,-27.7% (inactive),
Cc1ccc(S(=O)(=O)N[C@H](CO)C(C)C)cc1,-0.0886% (inactive),
NC(=O)c1nsc(C(=O)N(CCCN2CCOCC2)C(C(=O)NC2CCCCC2)c2ccc(Cl)cc2)c1N (stereo not drawn),2.27% (inactive),
OC(COc1cccc2ccccc12)CN1CCN(c2ccccn2)CC1 (stereo not drawn),-29.9% (inactive),
CCOC(=O)N1CCC(NC(=O)C(NS(=O)(=O)c2ccc3c(c2)CCN3C(=O)CC)C(C)C)CC1 (stereo not drawn),-1.88% (inactive),
COC(=O)C(=Nc1ccccc1)/C(C(=O)C(=O)N(C)c1ccccc1)=C(\O)c1ccc(Cl)cc1,7.92% (inactive),
Cc1ccc(NC(=O)CCC(=O)c2ccc(Br)cc2)cc1,1.81% (inactive),
O=C(Cc1ccc([N+](=O)[O-])cc1)NCCc1ccc2c(c1)OCO2,-24.6% (inactive),
CS(=O)(=O)N(Cc1nc2sc3c(c2c(=O)[nH]1)CCCC3)C1CCCCC1,,20.6 µM (active)
COc1ccc(CCN2C(=O)C(C)=C(C)C2=O)cc1OC,-24.1% (inactive),
CCc1nc2ccc(C(=O)NCc3ccc(OC)cc3)cn2c1N(CC)Cc1cccc(Br)c1,,23.1 µM (active)
CS(=O)(=O)Nc1ccccc1N=C(c1ccccc1)c1ccccc1,6.15% (inactive),
COc1ccc(-c2cn3nc(N4CCCC(C(=O)NCCCOC(C)C)C4)sc3n2)cc1 (stereo not drawn),,13 µM (active)

SMILES,"activity change, negative = growth inhibition",Potency
Cc1ccccc1C(=O)N1CCC(C(=O)Nc2ccc(S(=O)(=O)N(C)C(C)C)cc2)CC1,,14.6 µM (active)
Cc1ccc(COc2ccc(/C=N/NC(=O)CN3CCCCC3)cc2)cc1,4.47% (inactive),
O=C(NCC1CCCO1)c1cc2c(s1)CCCC2 (stereo not drawn),-4.2% (inactive),
CCN1CC(CN(C)Cc2nc(-c3ccc(Cl)cc3)no2)CC1=O (stereo not drawn),,16.4 µM (active)
CCC(=O)Nc1ccc2nc(SCC(=O)N3CCc4ccccc43)sc2c1,,16.4 µM (active)
CCc1cccc(NC(=O)COC(=O)c2cc(=O)c3ccccc3o2)c1,5.89% (inactive),
CCOC(=O)c1c(S(=O)(=O)NCC(=O)Nc2ccc(Cl)c(C(F)(F)F)c2)c(C)n(C)c1C,,18.4 µM (active)
CC(C)c1cc(C(=O)O)n[nH]1,2.99% (inactive),
Cc1ccc2nc(/C(C#N)=C\c3ccc(OC(=O)c4cccs4)cc3)[nH]c2c1,,14.6 µM (active)
CCOc1ccc2oc(C(=O)N(CC)CC(=O)Nc3ccc(NC(C)=O)cc3)c(C)c2c1,0.608% (inactive),
Cc1cc(OC(C)C(=O)NC2CC(C)(C)NC(C)(C)C2)c2c(C)cc(=O)oc2c1 (stereo not drawn),2.25% (inactive),
CC(=O)c1ccccc1NC(=O)C1CC(=O)N(c2ccc3c(c2)OCCO3)C1 (stereo not drawn),0.743% (inactive),
Cc1cc(NC(=O)CN2C(=O)NC(CC(C)C)C2=O)no1 (stereo not drawn),1.11% (inactive),
COC1=CC(=O)OC(C)(c2ccccc2)C1 (stereo not drawn),-20% (inactive),
COC(=O)c1ccccc1NC(=O)Cn1c(=O)n(-c2cccc(C(F)(F)F)c2)c(=O)c2c(C)c(C)sc21,-13.6% (inactive),
Cc1ccc(S(=O)(=O)N(C)c2ccc(OCC(=O)OCC(=O)N(CC#N)c3ccccc3)cc2)cc1,4.22% (inactive),
Cc1ccc(NC(=O)CSc2nc3c(c(=O)[nH]2)CN(Cc2ccc4c(c2)OCO4)CC3)cc1C,-21.7% (inactive),
COC(=O)c1ccc(CN2CCC(CO)(Cc3ccc(OC)cc3)CC2)cc1,5.36% (inactive),
COc1ccc(S(=O)(=O)N2CCN(C(=O)NC3CCCCC3)CC2)cc1,2.96% (inactive),
Cc1nc2sc(C(c3ccco3)N3CCOCC3)c(O)n2n1 (stereo not drawn),-5.57% (inactive),
CCOC(=O)c1nnn2c3ccccc3c(=O)n(C)c12,23% (inactive),
Cc1ccc(-c2cc(C(=O)NC3CCN(Cc4ccccc4)CC3)c3ccccc3n2)cc1,,14.6 µM (active)
c1ccc2cc(C3=NCCN3)ccc2c1,4.03% (inactive),
COc1ccc(C(=O)N2CCCN(C)CC2)c(OC)c1,-4.48% (inactive),
O=S(=O)(c1cnccc1N1CCN(/N=C/c2ccc(Br)cc2)CC1)N1CCCCC1,,18.4 µM (active)
